# Source: PubChem BioAssay (Tox21)
# Calls of active or inactive are those of the source. Calls follow the shape of the dose curve; as a rule, active = well fitted curve in the direction sought with a large enough effect in the repeat runs; inconclusive = weak or mixed curves; inactive = flat fitted curve, though single readings scatter.
# Experiment: qHTS assay to test for compound auto fluorescence at 535 nm (green) in HEK293 cells (AID 720680)
# Conditions: green autofluorescence 485/535 nm; series mostly up to 91.3 µM
# Excerpt: U.S. Tox21 Program National Center for Advancing Translational Sciences [NCATS] NIH Chemical Genomics Center [NCGC] U.S. Environmental Protection Agency [EPA] National Institutes of Environmental Health Sciences [NIEHS] National Toxicology Program [NTP] U.S. Food and Drug Administration [FDA] Tox21 Assay Overview: Compound auto fluorescence often interferes with screening of the compound library against various biological targets and signaling pathways. Some of these compounds may have fluorophoric properties. Such properties may interfere with the assay outputs resulting in false positives and/or negatives. To decrease such complications and ensure the compound activities are relevant in terms of biological response, the Tox21 10K compound library was screened for auto fluorescence. From the fluorophores used as reporter signals in our screening assays, the auto fluorescence equivalencies of compounds against three fluorophores have been evaluated: Triamterene, Fluorescein and Rose Bengal sodium for blue, green and red fluorescence, respectively. The fluorescence intensities were measured using Excitation/Emission wavelengths at 405/460nm, 485/535nm and 540/590nm for blue, green and red labels, respectively. This assay includes the green fluorescence data.
# Tox21 Assay Protocol Summary: 2,000 HEK293 cells in 5 uL of culture medium containing 10% dialyzed FBS per well were dispensed into black wall/clear bottom 1536-well plates using a Multidrop Combi Dispenser (Thermo Scientific). The assay plates were incubated for 4-5 hr at 37C to allow cell attachment to the well bottom, followed by the transfer of 23 nL compound or DMSO vehicle by a pintool work station (Kalypsys, San Diego, CA). After the assay plates were incubated overnight at 37C and 5% CO2, fluorescence intensities in the assay plates were measured by an Envision (PerkinElmer, Shelton, CT) plate reader using three labels for measuring blue, green and red fluorescence at […] 460, 535 and 590nm respectively.
# % is scaled to controls: 0 for no effect and ±100 for the full control effect.
Compound,outcome,"fluorescence, % of fluorescein"
C=CC(=O)CC,inactive,–
CN(C)CCCN(C)C,–,-0.137% [at 3.72 µM] (inactive)
C=CCCCCCCCCOC(C)=O,inactive,–
O=S(=O)(O)CC(O)CCl (stereo not given),inactive,–
Clc1cc(Cl)c(Cl)c(Cl)c1Cl,inactive,–
CC1(C)CC(N)CC(C)(C)N1,inactive,–
CC(C)OC(=O)C(C(=O)OC(C)C)=C1SC=CS1,inactive,–
Cc1ccccc1C#N,inactive,–
C=C(C)C(=O)OCCOC1CC2CC1C1C=CCC21 (stereo not given),inactive,–
CSC(=O)c1cccc2nnsc12,inactive,–
CC(=O)c1ccc2ccc3ccccc3c2c1,inactive,–
O=C(OOC(=O)c1ccccc1)c1ccccc1,inactive,–
CCCCN=C(N)N=C(N)N,inactive,–
Nc1nc(Cl)cc(Cl)n1,inactive,–
CC[C@@]1(c2ccccc2)NC(=O)N(C)C1=O,inactive,–
O=c1[nH]c(=O)c2cn[nH]c2[nH]1,inactive,–
CCCC(=O)C(CC)Sc1ccoc1C (stereo not given),inactive,–
NCC1CCC(C(=O)Oc2ccc(CCC(=O)O)cc2)CC1 (stereo not given),inactive,–
CC(=O)SCC(CC(=O)c1ccc(C)cc1)C(=O)O (stereo not given),inactive,–
CCCOc1ccc(C(=O)OCCN(CC)CC)cc1N,inactive,–

Compound,outcome,"fluorescence, % of fluorescein"
CCOC(=O)CC(C(C)=O)C(C)=O,inactive,–
Cc1ccc(Br)cc1,inactive,–
CCOC(=O)[C@H](CCc1ccccc1)N[C@H]1CS[C@H](c2cccs2)CN(CC(=O)O)C1=O,inactive,–
CC/C=C\CCCCCCCCCCOC(C)=O,inactive,–
CCCCCC(=O)CC,inactive,–
CCOC(=O)COc1ccc2c(C)c(CCN(CC)CC)c(=O)oc2c1Cl,inactive,–
CC(C)OCCO,inactive,–
COc1cc(C(=O)NC2CCCNC2)cc(OC)c1OC (stereo not given),inactive,–
CCCCCCC(O)CO (stereo not given),inactive,–
CC(C)(Sc1cc(C(C)(C)C)c(O)c(C(C)(C)C)c1)Sc1cc(C(C)(C)C)c(O)c(C(C)(C)C)c1,–,0.0112% [at 18.6 µM] (inactive)
CC/C=C\CCOC(=O)c1ccccc1,inactive,–
C=CC(C)(CCC=C(C)C)OC(=O)C(C)C (stereo not given),inactive,–
Cc1ccc(S(=O)(=O)NC(=O)NN2CC3CCCC3C2)cc1 (stereo not given),–,-0.0141% [at 18.6 µM] (inactive)
CC(C)(C)OC(=O)c1ccccc1C(=O)O,inactive,–
COc1cnc(NS(=O)(=O)c2ccc(N)cc2)nc1,–,-0.0702% [at 18.6 µM] (inactive)
CC(=O)Nc1ccc(S(=O)(=O)Nc2cc(C)on2)cc1,inactive,–
CN(C)CCc1c[nH]c2ccc(C[C@H]3COC(=O)N3)cc12,inactive,–
Cc1nnc(C(=O)NC(C)(C)c2nc(C(=O)NCc3ccc(F)cc3)c(O)c(=O)n2C)o1,inactive,–
COCc1nnc(-c2ccc[n+]([O-])c2)n1-c1c(Cl)c(Cl)cc2[nH]c(=O)c(=O)[nH]c12,inactive,–
Cc1ccc2cccnc2c1,inactive,–
